From PubChem BioAssay AID1347426 (Functional Genomics Laboratory (NCATS/FGL), 2020)
Among all 31,000 sequences or so, about 1,400 (4.5%) were called active.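 Rule for the calls: active = median seed-adjusted z-score above 1 or below -1; inactive = the rest.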 The sample as a whole holds a higher share of actives than the screen did.

Test: Novel Modifiers of Survival Motor Neuron (SMN) Protein: Gene Identification via Genome-wide siRNA Screen;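 note: luminescence tracks full-length SMN protein made from the SMN2 reporter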
Conditions: HEK293T SMN2-luciferase reporter, siRNA knockdown, 72 h; actives lie on both sides
How it was run: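 Each of three siRNAs per gene is reverse-transfected (1 pmol) into reporter HEK293T cells whose luciferase output tracks SMN protein level. After 72 h culture, ONE-Glo luminescence is control-normalized, log10-transformed and MAD-standardized; Common Seed Analysis deprioritizes seed-driven hits.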

Row | Sequence | median seed-adjusted z-score
1 | ACAUCUUCAAGGCCCUUUUTT against CTDSP2 | 0.498 (inactive)
2 | GCUCCAACCUCGAAGUAGATT against ACVR2B | 0.824 (inactive)
3 | CUAGGAAGAUAAUACCAGATT against BTRC | -0.0819 (inactive)
4 | CAACAUCUAUGAUUGGAAUTT against RFXANK | -0.0665 (inactive)
5 | UCAACAUCGUCUACCAGGATT against SCNN1D | -1.8 (active)
6 | AGAUGUUCUUAAGACCAAATT against PACSIN2 | 0.73 (inactive)
7 | GGAUGUAGCUGUCAACUGUTT against HSD17B10 | -0.355 (inactive)
8 | CUAAAAGACCGAACAAUAATT against HNRPUL1 | -0.047 (inactive)
9 | GGAACGUGGUACUUAGUUATT against HMGCS1 | 0.0596 (inactive)
10 | CCAAGAUGCUCAGUCAUCATT against MAP4K1 | 0 (inactive)
11 | GAGCUACAUUACUAAGUCATT against ZNF223 | 0.367 (inactive)
12 | UGCUGACCUCGUUACCUUUTT against UCP3 | 1.23 (active)
13 | GCUUCACCCUGGCUAGAAATT against ECHDC2 | -0.0827 (inactive)
14 | AGAUCGUGGUGCAUCCAUATT against ELA1 | 0.687 (inactive)
15 | AGCCUAUGAUUUUCCUGAATT against PTF1A | 0.482 (inactive)
16 | CCGAGAGUAUGUCGACUUATT against CBFB | -0.0379 (inactive)
17 | CGAUCAAUCCAACCGCACATT against MEIS3 | 0.207 (inactive)
18 | GGUUGAAGCUUACUCCGGATT against DHX9 | -0.687 (inactive)
19 | CCGUGUCCAGGAACCUAUATT against LPHN3 | -0.0576 (inactive)
20 | GCAUCUGAAGACUCAGGCATT against TAZ | 0.0549 (inactive)
21 | GAGGUGAACUGGAAGCGAATT against MBOAT1 | -1.22 (active)
22 | GGCUUAAACUUAGAGUCAATT against MYLIP | 0.652 (inactive)

Row | Sequence | median seed-adjusted z-score
23 | GACGAGACCUCUUCUCUCATT against ART1 | 0.0033 (inactive)
24 | GGACAAGACGCAAGAAGAATT against TEF | 0 (inactive)
25 | GCAAAUCUAUUUUCGGAAATT against AGTPBP1 | -0.201 (inactive)
26 | GCCUUCUCCUCUCAUAACATT against ZNF683 | -0.452 (inactive)
27 | ACACCUCACUCAUCCUCUUTT against GNAZ | -0.604 (inactive)
28 | GGAACGAGGUGUCAGCUCUTT against RFXANK | -0.0665 (inactive)
29 | AACCCUUUGUGGAACACCATT against PSMB4 | -0.16 (inactive)
30 | GCCUGUAAGUUAUUAAAGATT against ARL4D | -0.523 (inactive)
31 | AGAAUGCACCAAACAAACATT against DOLPP1 | 0.00977 (inactive)
32 | GUACCAGUCCAGUCCAUGATT against CDKN2D | -0.455 (inactive)
33 | AGCCUUUAGUGUCCGUUCATT against ZNF347 | 0 (inactive)
34 | CGAGCUGCACGUUCCUAUATT against IRF7 | -0.304 (inactive)
35 | AACUCGCUGUUGUACCUGATT against CPSF1 | 3.29 (active)
36 | CGAUCAUUACCUCUCCAGATT against ARHGEF4 | 0.332 (inactive)
37 | GGCCGUUACUUACCAGAGUTT against UROD | 1.11 (active)
38 | CCAGUACACUUUUGUCUGATT against CDC5L | -0.628 (inactive)
39 | CAGAAUCGCUUCUACAAGATT against SPAG6 | -0.439 (inactive)
40 | GGAUGUCGGCAACACGGAATT against MYBPC3 | 0.304 (inactive)
41 | GCAUCACACUCACCAACUATT against GPR124 | 0.00658 (inactive)
42 | AGCUGAAAAUUGAGAACAATT against TBX4 | 0.968 (inactive)
43 | CCAAAGUGGGUGUCAACGATT against BGN | 0.376 (inactive)
44 | CUACUUAAGUGUGAUAAUATT against OCLN | 0.232 (inactive)

Row | Sequence | median seed-adjusted z-score
45 | CUCUCUAUAUUGAAACCAATT against CHN1 | 2.1e-05 (inactive)
46 | GGUGUGAACUGCGAAGUGATT against NOTCH3 | 0.395 (inactive)
47 | UGAGAGCUCUAGAUAUGAATT against ZNF768 | 0.169 (inactive)
48 | GUCUCGAUGGAGCAAAGUATT against TCERG1 | 0.415 (inactive)
49 | CCCAGGCUCGAAUCCCAUATT against PLD3 | 0.066 (inactive)
50 | GGAUUACAGGAGACCCAUATT against FUBP1 | -1.52 (active)
51 | GAAACAAAGUCUUAAUAUUTT against ATP1A4 | 0.116 (inactive)
52 | UGAUUUACCUGAGCUGUAATT against GSTT2 | 0.0298 (inactive)
53 | GCAUACGCAGGAUCCUGGATT against KRT34 | 0.124 (inactive)
54 | GAAGUUCUCUUUACAACCATT against RFX2 | 0.271 (inactive)
55 | UCUACAAGCUGGACCCUGATT against MYO1G | -0.907 (inactive)
56 | GUCUUAGAAUGUGAACGUATT against CCNL1 | -1.26 (active)
57 | CAAGAUCCAGGACACCAAATT against MAP4K1 | 0 (inactive)
58 | GCCGUGACCUACUUCAUCATT against SLC29A4 | 0.0192 (inactive)
59 | CAAACGGGCUCAUCAUAAUTT against MAX | 0.0949 (inactive)
60 | GGAGAAUGCCGAAGAGGAATT against POLR2F | -3.52 (active)
61 | GACGCGGUAUGUAGACAUATT against NAT8B | 0.206 (inactive)
62 | CAUGUGCUAUCGAAAGUAUTT against TCEB1 | 1.08 (active)
63 | GAUGCUGGUUGGUUCGAUATT against MFSD4 | -1.89 (active)
64 | GAGGGACCAUAGUAGAUCATT against CPSF6 | -2.38 (active)
65 | GCUGAGGACUUUAAUAUCUTT against GPR175 | 0.245 (inactive)
66 | GUGUGAGGGUUGAACUCAATT against EGLN1 | 2.05 (active)

Row | Sequence | median seed-adjusted z-score
67 | GGAUUUCCAGGGAUAUUUATT against CDKN2B | 0.0154 (inactive)
68 | GAACCUCAAGAAUCGAACATT against REV1 | -0.294 (inactive)
69 | GAGCUGAUCUGUUACAAGUTT against DAK | -0.372 (inactive)
70 | CAAGCCCUCUGAAACAGUUTT against ADRA1A | -1.06 (active)
71 | GGAAGGAUAUUACACCUAUTT against MMP24 | -1.28 (active)
72 | GGUCCUCAUUGAAAACGAATT against BTBD11 | -0.00434 (inactive)
73 | CCUUAAUCCUUUGUUAACATT against KPNA6 | -1.54 (active)
74 | GAAUCUAUGAGAUGAACAATT against LDB2 | -0.0847 (inactive)
75 | AGAAAGCUUUGGGCAAAUATT against EEF1B2 | 0.388 (inactive)
76 | CCAGUACGCUAUGGACGUATT against MDN1 | 0.187 (inactive)
77 | UCCCAAACCUUCACCAUCATT against THAP8 | -0.872 (inactive)
78 | CAGACGUGAUGACAAGAUUTT against S100A7 | -0.253 (inactive)
79 | GACAGACUGUGCAUAUGUATT against GPR15 | 0.101 (inactive)
80 | GAUCAUUGCUGGGAAUCUATT against GPR52 | -1.17 (active)
81 | GCAUGAGUGCUAUCAGAUATT against PIPOX | 1.06 (active)
82 | AGAAGAUCCGAAAGAAAUATT against GABARAP | 0.418 (inactive)
83 | CAUGCACGGAGAGCCCAAATT against RPUSD3 | 0.303 (inactive)
84 | GGACCCAAGUCUUGCUGCATT against CARD18 | 0.568 (inactive)
85 | CCCAAUUCAGAUUACUACATT against POLN | -0.129 (inactive)
86 | CCUUCCCUCUACACCAUCATT against COPZ2 | -1.23 (active)
87 | GCUCAUGGUUGAUGAUUCUTT against RABGGTA | -0.0601 (inactive)
88 | GGACUUACCUUCAACCAAUTT against RSF1 | 0 (inactive)

Row | Sequence | median seed-adjusted z-score
89 | GUGAAGAAGUUGCUUAUUATT against MAST1 | -0.0897 (inactive)
90 | CUAAGAUGGUUAUCAAGAATT against SLC1A2 | 0.249 (inactive)
91 | GAAACAGUGCUGAAGCCUUTT against RYBP | 0.831 (inactive)
92 | CGGAUUUGUUGCUAAAUGATT against PCDHB8 | 1.15 (active)
93 | CAGCCUUACUCAAUUUGUATT against EFS | -0.299 (inactive)
94 | GCAGUUAGAUGUCAGGACATT against PPIA | 0.0169 (inactive)
95 | CAAUGUCCGUGAUCAUGAUTT against SARDH | -0.195 (inactive)
96 | GACCCAUUGCUGUCCAACATT against EMID1 | 0.979 (inactive)
97 | GCAAAACGGAGGAUUGAGATT against EIF5B | 1.68 (active)
98 | CAAAGGAUGUCAUUCGUAATT against CKAP5 | -1.87 (active)
99 | GCACUUAAGGAAUGACAGATT against CDY2A | 0.75 (inactive)
100 | GAGCAGUACUGGGAAGAGATT against CARD14 | -0.104 (inactive)
101 | CCCAUAAUAUCAUUGAGAATT against SREBF2 | -0.606 (inactive)
102 | UGAACUACGUGACCGCGAATT against ELAVL1 | 0.316 (inactive)
103 | GAAGAUCAUUAGAUUUCUATT against SULT1B1 | -0.115 (inactive)
104 | CAGACUCCCUCAUCACCAATT against ALAS1 | -1.15 (active)
105 | CAUUGACCACUACAAGUAATT against ITFG1 | -0.417 (inactive)
106 | GCACAUGUUUGGAGGAUUUTT against ZNRF2 | 0 (inactive)
107 | UGGAAUACAUGGAUCAGAATT against HEPACAM | -0.063 (inactive)
108 | CCAUUGUCUUCCACCGAAATT against RAN | -3.09 (active)
